Assay results from PubChem BioAssay (NCATS).
Inconclusive results are not listed. Unmarked numbers belong to inactive results. The source made the active and inactive calls. Calls come from the whole dose curve; as a rule, active = well fitted inhibition curve with a large enough effect; inconclusive = small, poorly fitted or top-dose-only effect, or effect the other way; inactive = no such curve, though single readings can be large or run the other way.

Test: Quantitative high throughput screen for delayed death inhibitors of the malarial parasite plastid, 96 hour incubation (AID 488745); note: nearly all actives have a fitted effect of over 70% in size
Conditions: Plasmodium falciparum growth; series mostly up to 28.7 µM; activity change, negative = inhibition: at the top concentration
Source text: NIH Molecular Libraries Probe Production Network [MLPCN]
NIH Chemical Genomics Center [NCGC]
Assay Provider: David Fidock and Eric Ekland, Columbia University
The goal of this screen is to discover new antimalarial compounds that act by inhibiting the development of the apicoplast in the malarial parasite Plasmodium falciparum. The biochemical processes that make this organelle essential for erythrocytic stage parasites are not well understood. However, antibiotics such as azithromycin and tetracycline, which target the apicoplast translational machinery, have a potent antimalarial effect.
We have developed a cell-based assay that measures parasite growth based on the expression of an integrated copy of a firefly luciferase reporter. To detect small molecules that cause this 'delayed death' phenotype, erythrocytes infected with the luciferase-expressing parasites were incubated with compounds for either one or two generations, corresponding to 48 and 96 hours, respectively. Compounds that inhibit parasite growth in the second generation, but not the first, should be enriched in antimalarials that target the apicoplast. Growth inhibition is detected by a decrease in luciferase activity
Four microliters of culture medium (RPMI 1640 with 0.5% w/v Albumax (GIBCO), 24 mM sodium bicarbonate and 10 ug/mL gentamycin) were dispensed by a Multi-drop Combi into white solid 1536-well plates (Grenier) and 23 nL compound was added by a pin tool. Four microliters of infected erythrocytes (2% hematocrit, 0.1% parasitemia final concentration) in culture medium were dispensed and the plates incubated for 96 hours at 37 C in 5% CO2. Two microliters of luciferase detection reagent was added and luminescence was detected by a ViewLux (PerkinElmer) reader
% is set by controls: 0 for no effect and ±100 for the full control effect; potency is the fitted concentration of half-maximal effect.

Compared with `CN1C(C(=O)Nc2ccccn2)=C(O)c2ccccc2S1(=O)=O`, `CN1CCN2c3ccccc3Cc3ccccc3C2C1` (stereo not given) is higher in “activity change, negative = inhibition” value: -14.8% for the first, 0.713% for the second.

Compared with `CC1COc2c(N3CCN(C)CC3)c(F)cc3c(=O)c(C(=O)O)cn1c23` (stereo not given), `CCOC(=O)c1ncn2c1CN(C)C(=O)c1cc(F)ccc1-2` is lower in “activity change, negative = inhibition” value: 17.7% for the first, 8.46% for the second.

First: CN(C)CCOC(c1ccccc1)c1ccccc1
Second: CC(COc1ccccc1)N(CCCl)Cc1ccccc1 (stereo not given)
The “activity change, negative = inhibition” value of the first is lower: -13.6% for the first, 3.19% for the second.

First: COc1ccc(C2CNC(=O)C2)cc1OC1CCCC1 (stereo not given)
Second: COc1cc2c(c(OC)c1OC)-c1ccc(OC)c(=O)cc1[C@@H](NC(C)=O)CC2
The “activity change, negative = inhibition” value of the first is lower: -28.8% for the first, -20.1% for the second.

Compared with `NC(=O)NO`, `C[C@](N)(Cc1ccc(O)c(O)c1)C(=O)O` is lower in “activity change, negative = inhibition” value: 8.62% for the first, -6.2% for the second.

First: Cn1c(=O)c2[nH]cnc2n(C)c1=O
Second: Cn1c(=O)c2c(ncn2C)n(C)c1=O
The “activity change, negative = inhibition” value of the first is higher: 1.17% for the first, -1.12% for the second.

Compared with `COc1ccc2[nH]cc(CCNC(C)=O)c2c1`, `COc1ccc2c(c1)c(CC(=O)O)c(C)n2C(=O)c1ccc(Cl)cc1` is higher in “activity change, negative = inhibition” value: 5.89% for the first, 8.25% for the second.

Going from `COc1ccccc1OCC(O)CN1CCN(CC(=O)Nc2c(C)cccc2C)CC1` (stereo not given) to `COc1ccccc1N1CCN(CC(O)COc2cccc3ccccc23)CC1` (stereo not given), the “activity change, negative = inhibition” value falls from -0.507% to -1.53%.

Compared with `Nc1nnc(-c2cccc(Cl)c2Cl)c(N)n1`, `CN(Cc1cnc2nc(N)nc(N)c2n1)c1ccc(C(=O)N[C@@H](CCC(=O)O)C(=O)O)cc1` is higher in “activity change, negative = inhibition” value: -19.6% for the first, 0.586% for the second.

Going from `CC12CC3CC(C)(C1)CC(N)(C3)C2` to `CCC1(C)CC(=O)NC1=O` (stereo not given), the “activity change, negative = inhibition” value rises from -1.67% to 6.2%.

Compared with `CS(=O)(=O)Nc1ccc([N+](=O)[O-])cc1Oc1ccccc1`, `CC(C(=O)O)c1cccc(C(=O)c2ccccc2)c1` (stereo not given) is higher in “activity change, negative = inhibition” value: -3.8% for the first, 4.51% for the second.

Going from `Cc1cnc(C(=O)NCCc2ccc(S(=O)(=O)NC(=O)NC3CCCCC3)cc2)cn1` to `Cc1ccccc1N1C(=O)c2cc(S(N)(=O)=O)c(Cl)cc2NC1C` (stereo not given), the “activity change, negative = inhibition” value falls from 2.21% to -11.5%.

Going from `Nc1nc2c(ncn2COC(CO)CO)c(=O)[nH]1` to `Cn1cnc2c1c(=O)[nH]c(=O)n2C`, the “activity change, negative = inhibition” value rises from -1.17% to 5.78%.

First: Nc1ccn([C@H]2CC[C@@H](CO)O2)c(=O)n1
Second: CCc1cccc2c3c([nH]c12)C(CC)(CC(=O)O)OCC3 (stereo not given)
The “activity change, negative = inhibition” value of the first is lower: -1.43% for the first, 2.07% for the second.

Compared with `Cc1ccc(C(=O)Nc2ccc(S(=O)(=O)O)c3cc(S(=O)(=O)O)cc(S(=O)(=O)O)c23)cc1NC(=O)c1cccc(NC(=O)Nc2cccc(C(=O)Nc3cc(C(=O)Nc4ccc(S(=O)(=O)O)c5cc(S(=O)(=O)O)cc(S(=O)(=O)O)c45)ccc3C)c2)c1`, `Clc1ccc(C(c2ccccc2Cl)C(Cl)Cl)cc1` (stereo not given) is lower in “activity change, negative = inhibition” value: 3.26% for the first, 2.87% for the second.

Going from `Cc1cc(C(C)(C)C)cc(C)c1CC1=NCCN1` to `NS(=O)(=O)c1cc2c(cc1Cl)NCNS2(=O)=O`, the “activity change, negative = inhibition” value falls from -19.4% to -20.4%.

For `CN(C)CCCN1c2ccccc2CCc2ccc(Cl)cc21`, the Potency was 3.29 µM (active).
With `CC(CCc1ccc(O)cc1)NCCc1ccc(O)c(O)c1` (stereo not given) the Potency was 5.86 µM (active).
With `OCCN(CCO)c1nc(N2CCCCC2)c2nc(N(CCO)CCO)nc(N3CCCCC3)c2n1` the Potency was 10.4 µM (active).
For `CN1C2CCC1CC(OC(=O)C(CO)c1ccccc1)C2` (stereo not given), the Potency was “inactive”.
With `O=C1c2c(O)ccc(O)c2C(=O)c2c(NCCNCCO)ccc(NCCNCCO)c21` the Potency was 1.31 µM (active).
For `CCCCc1oc2ccccc2c1C(=O)c1cc(I)c(OCCN(CC)CC)c(I)c1`, the Potency was 8.28 µM (active).
For `O=C(CCCN1CCC(O)(c2ccc(Cl)cc2)CC1)c1ccc(F)cc1`, the Potency was 7.38 µM (active).
For `COc1cc2nc(N3CCN(C(=O)C4COc5ccccc5O4)CC3)nc(N)c2cc1OC` (stereo not given), the Potency was 3.29 µM (active).
